# Source: PubChem BioAssay (National Center for Advancing Translational Sciences (NCATS))
# AmpC detergent: inhibitors of E. coli AmpC beta-lactamase with detergent. 370,000 compounds, 0.041% hits. AmpC hydrolysis of nitrocefin, absorbance 480 nm, 0.01% Triton. Potency, µM (titrated, usually from 114 µM), inactives show at the highest dose activity change, negative = inhibition, hits mostly inhibitors;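 also: potency is read from the fitted curve at half-maximal effect; 0% = no-compound wells and -100% = no-enzyme wells; nearly all actives have a fitted effect of over 25% in size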
# Target sequence (P00811 whole entry, looked up): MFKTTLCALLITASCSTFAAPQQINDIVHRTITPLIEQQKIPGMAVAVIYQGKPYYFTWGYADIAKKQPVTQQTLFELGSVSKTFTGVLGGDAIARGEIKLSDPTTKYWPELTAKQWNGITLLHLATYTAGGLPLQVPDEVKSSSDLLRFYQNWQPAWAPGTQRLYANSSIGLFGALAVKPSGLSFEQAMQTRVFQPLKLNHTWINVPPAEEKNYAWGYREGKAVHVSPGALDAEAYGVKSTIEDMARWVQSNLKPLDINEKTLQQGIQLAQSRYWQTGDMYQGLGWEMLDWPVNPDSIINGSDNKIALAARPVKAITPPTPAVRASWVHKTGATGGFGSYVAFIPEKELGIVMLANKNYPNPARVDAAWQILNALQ
#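 AmpC (5.3 nM in the dispensed reagent) in 20 mM phosphate pH 7.0 with 0.01% (detergent screen) or 0.0001% Triton X-100 was preincubated with compounds for 15 min at room temperature. Nitrocefin was then added from an 800 uM solution, and hydrolysis was followed at 480 nm.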
# HCMV inh: human cytomegalovirus inhibition; HFF cells, HCMV-luciferase reporter, 72 h; active compounds read low; activity change, negative = inhibition, % at 57.5 µM; 410,000 compounds, 4.5% hits; AID 1259415; in the data active = activity change below about -60%; inconclusive = no clear call, values can overlap the other calls; inactive = above about -39%
#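 Inhibition of viral replication was scored as loss of reporter luminescence in HFFs infected with HCMV-luciferase (MOI 1 PFU/cell) for 72 h; compounds tested at 2 doses, normalized to buffer and Salinomycin controls.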
# FMDV antiviral: foot and mouth disease virus antiviral activity; FMDV antiviral cell-based qHTS; Potency, µM (series often up to 57.9 µM), inactives show at the highest dose activity change, negative = inhibition, most hits filed as inhibitors; 410,000 compounds, 1.2% hits; calls by dose curve; tested in HEK293T cells; also: read-out not given here; potency is read from the fitted curve at half-maximal effect; nearly all actives have a fitted effect of over 45% in size
# AmpC inh no detg: inhibitors of E. coli AmpC beta-lactamase without detergent; AmpC nitrocefin hydrolysis, absorbance 480 nm, 0.0001% Triton; AID 485341; P00811; 330,000 compounds, 0.52% hits; Potency, µM (highest dose often 57.1 µM), for inactives: at the highest dose activity change, negative = inhibition, actives largely listed as inhibitors;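 also: potency is read from the fitted curve at half-maximal effect; plate controls were no compound for no effect and no enzyme for full effect; nearly all actives have a fitted effect of over 20% in size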
#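 AmpC (5.3 nM in the dispensed reagent) in 20 mM phosphate pH 7.0 with 0.01% (detergent screen) or 0.0001% Triton X-100 was preincubated with compounds for 15 min at room temperature. Nitrocefin was then added from an 800 uM solution, and hydrolysis was followed at 480 nm.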
# HCV inh: HCV inhibition. Huh7.5.1 HCVcc-Cre infection, luciferase reporter, 44 h. Potency, µM (titrated, usually from 41.8 µM), without a hit: at the top dose activity change, negative = inhibition, most hits filed as inhibitors. 340,000 compounds, 3.4% hits; also: potency is read from the fitted curve at half-maximal effect
#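 A cell-based infection assay in which seeded cells (1,000 per well) receive test compound after 4 h, are inoculated with HCVcc-Cre at approximately 0.5 moi, and are incubated 44 h before luminescence detection.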
# * marks the source's active call; other numbers are inactive results; ? = inconclusive; · = no result given; + = active, no number; ! = not active in a repeat; [ ] = dose if it differs, or a comment. The list is not random: actives were taken first. Their share in the collection is about 7.3%. Unless noted, calls follow the shape of the dose curve; as a rule, active = well fitted curve in the direction sought with a large enough effect; inconclusive = small, poorly fitted or top-dose-only effect, or another doubt; inactive = no such curve, though single readings can be large; an effect the other way counts as inactive or inconclusive. Unless noted, % is scaled to controls: 0 for no effect and ±100 for the full control effect.
SMILES,AmpC detergent,HCMV inh,FMDV antiviral,AmpC inh no detg,HCV inh
O=C(NCc1nnc2n1CCN(C(=O)c1cccc(Cl)c1)CC2)C1CC1,·,·,-2.4%,·,·
CC1CCCN(S(=O)(=O)c2ccc(C(=O)Nc3nnc(-c4ccccc4Cl)o3)cc2)C1 (stereo not drawn),0.6%,-98.2*,-12.9%,-27.5%,-8.8%
COc1ccc(OC)c(NC(=O)C2CCCN(S(=O)(=O)c3ccc4[nH]c(=O)ccc4c3)C2)c1 (stereo not drawn),14.7%,?,-23.5%,·,·
CN(Cc1ccccn1)Cc1nc(Cc2ccccc2Cl)no1,-2.9%,?,0.5%,10.1%,2.2%
C[C@H](NC(=O)[C@H]1N2C(=O)c3ccccc3C2SC1(C)C)C(=O)N1CCC[C@H]1C(=O)O (stereo partly drawn),-11.2%,13.5,-6.2%,-19.3%,1µM*
C/C(=N\NC(=O)C(C)Oc1ccc([N+](=O)[O-])cc1)c1ccccn1 (stereo not drawn),1.9%,-104.4*,-26.2%,-9.5%,?
CCOC(=O)C1(CCCc2ccccc2)CCN(C(=O)C2=C(C)OCCO2)CC1,5.1%,-68.8*,-23.6%,199.1%,?
O=C(Nc1ccc(Cl)c(S(=O)(=O)N2CCOCC2)c1)c1ccc(Cl)nc1,-17.9%,?,17.8µM*,-20.2%,11.2µM*
COC(=O)c1sccc1NC(=O)Nc1ccc(Cl)c(Cl)c1,3.3%,-70.7*,35.8%,0.159µM*,?
CCc1cccc(NC(=O)COC(=O)c2cc([N+](=O)[O-])ccc2N2CCOCC2)c1,-12.4%,-4.1,?,-5.0%,10µM*
CC(C)c1ccc(NC(=O)CSc2nc(=O)n(Cc3ccccn3)c3c2CCC3)cc1,5.5%,-102.3*,0.0%,·,·
CC(C)Cn1c(N)c(C(=O)COC(=O)c2cc(C(F)(F)F)nc3ccccc23)c(=O)n(C)c1=O,?,-3.2,28.2µM*,-21.6%,?
O=C(N=Nc1c(O)[nH]c2ccc(Br)cc12)c1cc(-c2cccs2)nc2ccccc12,-1.3%,-60.6*,?,-23.8%,?
O=c1c2sc3ccccc3c2n(Cc2ccccc2F)c(=O)n1CCc1ccccc1,-10.5%,28.1,38.5%,·,·
C[C@@H]1CN([C@H](C)CO)C(=O)Cc2cc(NC(=O)Nc3ccccc3)ccc2O[C@@H]1CN(C)Cc1ccc2c(c1)OCO2,·,15.2,?,114.7%,3.55µM*
Cc1noc(C)c1NC(=O)N(C)C[C@@H]1Oc2c(NC(=O)NC(C)C)cccc2C(=O)N([C@@H](C)CO)C[C@@H]1C,·,14.4,-15.3%,-14.0%,14.6%
O=C(/C=C/c1ccc2c(c1)S(=O)(=O)N(Cc1ccccc1)[C@H]2CC(=O)N1CCOCC1)N1CCOCC1,·,-16.2,39.1%,57.2%,23.4%
CSc1ccc(CCNC(=O)CN2C(=O)c3cccnc3Oc3ccc(C)cc32)cc1,?,+!,?,33.8%,?
Cc1ccc(C2=NN(C(=O)CCC(=O)O)C(c3cn(-c4ccccc4)nc3-c3ccc(C)cc3)C2)cc1 (stereo not drawn),2.8%,-60.1*,-23.8%,-23.2%,0.3%
Cc1cc(NC(=O)c2sc(Nc3ccc(F)c(Cl)c3)nc2N)no1,-3.5%,-33.3,-3.4%,20µM*,?
COCCCNC(=O)CC1C[C@H](C(=O)N2CCCCC2)[C@@]2(CCc3ccccc3)c3[nH]c4ccc(OC)cc4c3CCN2C1=O (stereo partly drawn),·,-26.0,7.1%,5.0%,18.9%
CCOc1cc(C(=O)Nc2ccc(S(=O)(=O)N3CCCCC3)cc2)ccc1OCC(=O)N1CCOCC1,?,?,?,196.3%,-9.4%
O=C(CSC1=Nc2ccccc2C2CC=NN12)Nc1ccc2c(c1)OCO2 (stereo not drawn),?,50.0,20µM*,-28.0%[11.4 µM],?
CCOC(=O)N1CCC(NC(=O)c2ccc3c(c2)N(C)C(=O)/C(=C/c2cccc(OC)c2)S3)CC1,0.4%,-18.8,?,-1.7%,3.16µM*
C#CCN(C[C@@H]1[C@@H](OC(=O)NCc2ccccc2F)[C@@H](OC(=O)NCc2ccccc2F)Cn2c(=O)n(CCCCCC)c(=O)n21)S(=O)(=O)c1ccc(C)cc1,·,-15.3,-9.1%,·,·
CCCCOc1ccc(C(=O)NCC(=O)NCC(c2ccc(F)cc2)N2CCOCC2)cc1 (stereo not drawn),-15.4%,-2.6,7.0%,204.4%,12.6%
CCCCOc1ncnc2c1[nH]c1ccccc12,?,-28.3,?,-25.1%,4.47µM*
Nc1c2c(nc3ccc(Br)cc13)N(C1CCCCC1)CC2,-15.0%,·,·,-27.7%,·
COCC(=O)N1c2nc(-c3ccco3)nn2C2(CCCCC2)[C@@H]2CCCC[C@@H]21,13.4%,-12.2,1.3%,·,·
